Shown are actives, neighbours in structure and some others; about 4% of the full set was active somewhere.
RecA splice inh – inhibitors of M. tuberculosis RecA intein splicing; cell-free RecA intein splicing, fluorescence; P9WHJ3; inhibition, % (test concentration not listed); 290,000 tested, 0.75% active; in the data active = inhibition above about 30%;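 note: 0% = vehicle wells and 100% = reference inhibitor control wells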
UGM FP inh – Mtb UDP-galactopyranose mutase inhibition; 320,000 tested, 0.06% active; inhibition, % at 10 µM; P9WIQ1; AID 504406; purified UGM, fluorescence polarization probe displacement; in the data active = inhibition above about 10%, passing the limit was not always enough
FBA Mtb inh – inhibits M. tuberculosis FBA enzyme | 360,000 tested, 2.3% active | P9WQA3 | inhibition, % at 1 µM | purified M. tuberculosis FBA, fluorescence read-out | AID 588726;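 note: 0% = vehicle and 100% = reference inhibitor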
Mtb bLac sens – beta-lactam sensitization of Mtb H37Rv | M. tuberculosis H37Rv growth with meropenem, percent inhibition | inhibition, % at 25 µM | 330,000 tested, 0.27% active | AID 434955; call rule not given here;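 note: growth measured after seven days incubation then overnight dye step; 0% = bacteria only wells and 100% = bacteria with antibiotic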
Rv3671c inh – inhibits the M. tuberculosis serine protease Rv3671c; inhibition, % at 5.96 µM; 320,000 tested, 0.048% active; P9WHR9; in the data active = inhibition above about 38%;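 note: extracellular domain of Rv3671c used as enzyme; 0% = enzyme with DMSO and 100% = no enzyme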
GDH-TPI counter-1 – inhibits GDH-TPI coupling enzymes, artifact for Mtb FBA screen | GDH-TPI coupled enzyme counterscreen, NADH absorbance | inhibition, % at 4.8 µM | 360,000 tested, 1.2% active | AID 588335; in the data active = inhibition above about 30%;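 note: 0% = DMSO wells and 100% = wells lacking the enzyme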
Mtb FBA confirm – Mtb FBA inhibition, confirmed; AID 651616; shares compounds with FBA Mtb inh; inhibition, % at 1 µM; purified M. tuberculosis FBA, fluorescence read-out; 5,600 tested, 78% active;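 note: 0% = vehicle wells and 100% = reference inhibitor wells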
GDH-TPI counter-2 – counter-screen for M. tuberculosis FBA inhibitors: GDH-TPI coupled enzyme inhibition | shares compounds with FBA Mtb inh | GDH-TPI coupled enzyme counterscreen, fluorescence | inhibition, % at 1 µM | 5,600 tested, 81% active | AID 652141; in the data active = inhibition above about 10%
An asterisk follows results filed as active. Cut-off read from the data, not from the text of the source, unless noted: active = inhibition above about 27%; inactive = the rest.

For O=C1NC(=O)c2cc(NC(=O)C3CCCCC3)ccc21 the results were RecA splice inh 0, UGM FP inh 0, FBA Mtb inh 44*, Mtb bLac sens 0, Rv3671c inh -5, GDH-TPI counter-1 -6, Mtb FBA confirm 132* and GDH-TPI counter-2 88*.
Screening O=C(CN1C(=O)NC2(CCCC2)C1=O)NCCc1ccc(F)cc1 returned UGM FP inh 0, FBA Mtb inh 0, Mtb bLac sens 2, Rv3671c inh -1 and GDH-TPI counter-1 6.
O=C(NNC(=O)c1cc2ccccc2cc1O)Nc1ccc(Br)cc1 was read as RecA splice inh 0, UGM FP inh 1, FBA Mtb inh 28*, Mtb bLac sens 3, Rv3671c inh -4, GDH-TPI counter-1 12, Mtb FBA confirm 106* and GDH-TPI counter-2 91*.
For COc1ccc2cc(C(=O)O)ccc2c1 the results were RecA splice inh -1, UGM FP inh -1, FBA Mtb inh 5, Mtb bLac sens 2, Rv3671c inh 8 and GDH-TPI counter-1 10.
For COc1ccc(NC(=O)CN(C)C(=O)c2ccc(NS(=O)(=O)c3ccc4[nH]c(=O)[nH]c4c3)cc2)cc1 the results were UGM FP inh 0, FBA Mtb inh -1, Mtb bLac sens 4, Rv3671c inh 3 and GDH-TPI counter-1 1.
`Cc1ccc(/C=C/C(=O)Nc2cc(S(N)(=O)=O)ccc2O)cc1` gave RecA splice inh 3, UGM FP inh 0, FBA Mtb inh 0, Mtb bLac sens 26, Rv3671c inh -9 and GDH-TPI counter-1 18.
For COCCOC(=O)C1=C(C)NC2=C(C(=O)CC(C)(C)C2)C1c1cccnc1 (stereo unspecified) the results were RecA splice inh -138, UGM FP inh 0, FBA Mtb inh 39*, Mtb bLac sens -18, Rv3671c inh -6, GDH-TPI counter-1 1, Mtb FBA confirm active and GDH-TPI counter-2 active.
`N#Cc1cccc(-c2csc(C(O)c3ccco3)n2)c1` (stereo unspecified) gave FBA Mtb inh -5 and GDH-TPI counter-1 -7.
O=C(COC(=O)c1ccccc1NCCO)NCC1CCCCC1 was read as UGM FP inh 2, FBA Mtb inh 71*, Mtb bLac sens -4, Rv3671c inh -2, GDH-TPI counter-1 7, Mtb FBA confirm 100* and GDH-TPI counter-2 76*.
`CC(=O)c1cn(CC(=O)Nc2ccccc2C(F)(F)F)c2ccccc12` gave RecA splice inh -1, UGM FP inh 2, FBA Mtb inh 0, Mtb bLac sens -1, Rv3671c inh 4 and GDH-TPI counter-1 11.
